Source: PubChem BioAssay (NCI)
This is part of a sample that, as a whole, favours compounds with a hit. Of some 83,000 tested, about 20% had one in any assay.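 How to read the values: 0–100, growth inhibition (40 = 60% inhibited); 0, no net growth; -100 to 0, cell death (-40 = 40% of starting cells died; -100 = all dead).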 A number with no mark means an inactive call. Active and inactive are the calls of the source. The calls were made as follows: active = growth percent below 10; inactive = the rest.

How the values were obtained:
Assay in all cases: NCI-60 one-dose screen, 48 h (100 = growth as untreated, 0 = no growth, -100 = all killed)
SK-MEL-2 melanoma = details: 10 µM unless noted
EKVX NSCLC = details: 10 µM unless noted
SN12C renal = details: 10 µM unless noted
UO-31 renal = details: 10 µM unless noted
TK-10 renal = details: 10 µM unless noted
CAKI-1 renal = details: 10 µM unless noted
A498 renal = details: 10 µM unless noted
CCRF-CEM leukemia = details: 10 µM unless noted
MOLT-4 leukemia = details: 10 µM unless noted
SR leukemia = details: 10 µM unless noted
RPMI-8226 leukemia = details: 10 µM unless noted
OVCAR-8 ovarian = details: 10 µM unless noted
OVCAR-5 ovarian = details: 10 µM unless noted
OVCAR-4 ovarian = details: 10 µM
SK-OV-3 ovarian = details: 10 µM unless noted
IGROV1 ovarian = details: 10 µM unless noted
OVCAR-3 ovarian = details: 10 µM unless noted
HS 578T breast = details: 10 µM unless noted
NCI/ADR-RES ovarian = details: 10 µM unless noted
ACHN renal = details: 10 µM unless noted

SMILES	growth (SK-MEL-2 melanoma)	growth (EKVX NSCLC)	growth (SN12C renal)	growth (UO-31 renal)	growth (TK-10 renal)	growth (CAKI-1 renal)	growth (A498 renal)	growth (CCRF-CEM leukemia)	growth (MOLT-4 leukemia)	growth (SR leukemia)	growth (RPMI-8226 leukemia)	growth (OVCAR-8 ovarian)	growth (OVCAR-5 ovarian)	growth (OVCAR-4 ovarian)	growth (SK-OV-3 ovarian)	growth (IGROV1 ovarian)	growth (OVCAR-3 ovarian)	growth (HS 578T breast)	growth (NCI/ADR-RES ovarian)	growth (ACHN renal)
CC1Cc2c(Cl)ncnc2N(C)c2ccc(Cl)cc21 (stereo not given)	-27.7% (active)	14.2%	2.41% (active)	19.6%	11.2%	8.59% (active)	-34.9% (active)	19.4%	8.07% (active)	6.35% (active)	-3.81% (active)	8.59% (active)	39.8%	7.91% (active)	12%	30.5%	9.74% (active)	23.4%	13.1%	
O=C(Nc1ccc(Nc2ccncc2)cc1)c1ccc([N+](=O)[O-])cc1	94.8%	69.9%	72.9%	55.6%	90.4%	52.6%	76%	1.05% (active)	6.48% (active)	-45.3% (active)	22.8%	61%	101%	67.3%	88.6%	85.4%	60.4%	95.4%	92%	
CC(=O)OC[C@]12CC[C@@H]([C@@H](C)C(N)=O)[C@@H]1[C@H]1CC[C@@H]3[C@@]4(C)CC[C@H](OC(C)=O)C(C)(C)[C@@H]4CC[C@@]3(C)[C@]1(C)CC2	-77.6% [100 µM] (active)	-25.2% [100 µM] (active)	-91.6% [100 µM] (active)	-97.5% [100 µM] (active)	-35.4% [100 µM] (active)		-81.7% [100 µM] (active)	-12.4% [100 µM] (active)	-29.1% [100 µM] (active)	10.8% [100 µM]	-18.3% [100 µM] (active)	-31.7% [100 µM] (active)	-77.4% [100 µM] (active)		-11.9% [100 µM] (active)	-71.3% [100 µM] (active)	-76.2% [100 µM] (active)	-33% [100 µM] (active)	-57.3% [100 µM] (active)	-75.7% [100 µM] (active)
CC(=O)OC[C@]12CC[C@@H](C(=O)CBr)[C@@H]1[C@H]1CC[C@@H]3[C@@]4(C)CCCNC(C)(C)[C@@H]4CC[C@@]3(C)[C@]1(C)CC2	-80.8% [100 µM] (active)	-81% [100 µM] (active)	-37.8% [100 µM] (active)	-99.3% [100 µM] (active)	-92.4% [100 µM] (active)		-84.5% [100 µM] (active)	-32.5% [100 µM] (active)	-23.2% [100 µM] (active)	14.7% [100 µM]	-36.1% [100 µM] (active)	-26.1% [100 µM] (active)	-74.4% [100 µM] (active)		-86.8% [100 µM] (active)	-61.3% [100 µM] (active)	-85.3% [100 µM] (active)	-22.7% [100 µM] (active)	-38.8% [100 µM] (active)	-90.1% [100 µM] (active)
O=C(Nc1cccc(C2=NCCN2)c1)c1cccc(C(=O)Nc2cccc(C3=NCCN3)c2)c1	103%	88.6%	95.7%	84.5%	89.3%	92.6%	111%	104%	100%	92.3%	94.3%	101%	95.7%	94.7%	104%	99.1%		98.4%	98.8%	
Cc1nc(Cl)cc(N(c2cc(Cl)nc(C)n2)c2ncc(C(=O)Nc3c(C)cccc3Cl)s2)n1	87.4%	84.7%	37.5%	24.8%	36.7%		35.6%	53.7%	40.6%	86.9%	50.8%	63.1%	38.5%		39.8%	-22% (active)	49.9%	-1.46% (active)	59.3%	14.1%
O=C(NNc1ccc(-c2ccccc2)nn1)c1ccc(F)cc1	108%	78.4%	95.1%	80.8%	82.9%		67.6%	108%	96.2%	92%	99.7%	98.6%	94.2%	94.8%		97%	103%	101%	93.3%	90.9%
O=C1NC(=O)C(Cc2ccc(OCc3ccc(-c4cc(F)c(F)c(F)c4)cc3)cc2)S1 (stereo not given)	94.4%	80.9%	80.1%	64.5%	100%	53.9%	95.5%	80.4%	76.8%	83.8%	69%	90.2%	93.4%	68.7%	87.5%	69.3%	88.3%	83.5%	82.1%	
CN(C)CCCNc1nc(-c2cccc(C(Cl)(Cl)Cl)c2)nc(C(Cl)(Cl)Cl)n1	99%	104%	102%	83.5%	115%		65.9%	98.3%		77.8%	99.5%	101%	106%	107%	111%	94.4%	117%	91.8%		108%
Cc1ccc(N)c(O)c1	100%	98.6%	115%	84.5%	158%	94.8%	50.7%	77.9%	106%	112%	61.9%	96%	108%	84.2%	112%	69.6%	87.7%	92.9%	92.8%	
C=C(C)[C@@H]1CC[C@]2(C(=O)NCCNCCNCCN)CC[C@]3(C)[C@H](CC[C@@H]4[C@@]5(C)CC[C@H](O)C(C)(C)[C@@H]5CC[C@]43C)[C@@H]12	-65.4% [100 µM] (active)	-11.4% [100 µM] (active)	-53.7% [100 µM] (active)	-100% [100 µM] (active)	-67.3% [100 µM] (active)	-93.6% [100 µM] (active)	-32.6% [100 µM] (active)	5.18% [100 µM] (active)	1.18% [100 µM] (active)	-4.72% [100 µM] (active)	-8.15% [100 µM] (active)	-12.9% [100 µM] (active)	-83.4% [100 µM] (active)		-14.2% [100 µM] (active)	-81.4% [100 µM] (active)	-66% [100 µM] (active)	-23.3% [100 µM] (active)	-13.1% [100 µM] (active)	
Cn1cc(-c2noc(-c3cn(C)c4ncc(F)cc34)n2)c2ccccc21	93.8%	34.3%	33.6%	61.7%	38.9%	47.1%	62.9%		77.4%	69.1%	78.2%	40%	75.1%	-29.4% (active)	7.74% (active)	45%	32.5%	30.9%	58.2%	
CC/C=C(\C)C(CCC)(CN=O)C(=O)OCC (stereo not given)	106%	112%	108%	90.4%	103%	104%	114%	101%	90.1%	87.6%	96.3%	105%	113%	110%	99.9%	118%	127%	143%	108%	
Oc1ccc(N=Nc2nccs2)c(O)c1	97.7%	41.4%	73.7%	39.2%	60.3%	25.9%	225%	19.5%	11.8%	8.21% (active)	20.1%	36.4%	87.5%	25.9%	78.2%	42.9%	-1.86% (active)	80.2%	12.4%	
CCNc1cc2c(cc1Br)-c1ccccc1C2=O	98%	71.5%	94.5%	55.1%	104%	74.5%	93.4%	97.2%	98.3%	91.6%	100%	90.1%	115%	92.5%	90.4%	82%	91.8%	96.8%	96%	
CC(C)CCSc1nc(N)nc2nc[nH]c12	109%	109%	92.8%	86.1%	154%	108%	116%	102%	116%	89.8%	94.6%	94.1%	107%	112%		79.9%	103%	122%	104%	
O=S(=O)(NCCNc1nccc(-c2c(-c3cccc(F)c3)nc3occn23)n1)c1ccc(C(F)(F)F)cc1	92.2%	84.2%	84.8%	57.1%	97.5%		78%	84%	52.9%	88.3%		87.5%	102%	87.6%	79.5%	77%	99.1%	74.3%	95.5%	87.7%
CCOC(=O)c1nn(C2CCCCO2)c2ccc(NC(=O)CSc3nc4ccccc4c(=O)[nH]3)cc12 (stereo not given)	105%	102%	87%	79.6%	108%	77.7%	69.7%	93.1%	103%	113%	101%	98.1%	115%	100%		101%	106%	51.6%	107%	
